Bioassay records: PubChem BioAssay, National Center for Advancing Translational Sciences (NCATS)
TDP1 cell CPT: DT40-hTDP1 cell growth loss with CPT; chicken DT40 Tdp1-/-;hTDP1 cells + 20 nM CPT, ATP luminescence, 48 h; Potency, µM (highest dose often 46.2 µM), without a hit: top-dose activity change, negative = growth inhibition, usual class: inhibitors; actives 12% (n = 420,000); also: potency is read from the fitted curve at half-maximal effect; nearly all actives have a fitted effect of over 55% in size
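Chicken DT40 Tdp1-/- cells stably complemented with human TDP1 were seeded at 400 cells/well in medium containing 20 nM camptothecin, exposed to pin-transferred compounds, and grown at 37 °C for at least 48 hr. Viability was read as ATP luminescence.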
TDP1 cell noCPT: qHTS for Inhibitors of human tyrosyl-DNA phosphodiesterase 1 (TDP1): qHTS in cells in absence of CPT; actives 15% (n = 420,000); Potency, µM (highest dose often 46.2 µM), for inactives: at the highest dose activity change, negative = growth inhibition, actives largely listed as inhibitors; DT40 Tdp1-/- hTDP1 cells, no CPT, ATP luminescence, 48 h; also: potency is read from the fitted curve at half-maximal effect; nearly all actives have a fitted effect of over 55% in size
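No-CPT arm: Tdp1-/-;hTDP1 DT40 cells (400/well) plus compounds, incubated ≥48 hr at 37 °C. Readout CellTiter-Glo luminescence.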
RORgamma inh: blocks mouse ROR gamma transcriptional activity; P51450; Drosophila S2 Gal4-RORgamma UAS-luciferase reporter, 20 h; Potency, µM (titrated, usually from 53.6 µM), for the others: at the highest dose activity change, negative = inhibition, most hits filed as inhibitors; actives 5.4% (n = 310,000); AID 2551; also: potency is read from the fitted curve at half-maximal effect; nearly all actives have a fitted effect of over 60% in size
Target sequence (P51450 whole entry, looked up, the tested form may be a part): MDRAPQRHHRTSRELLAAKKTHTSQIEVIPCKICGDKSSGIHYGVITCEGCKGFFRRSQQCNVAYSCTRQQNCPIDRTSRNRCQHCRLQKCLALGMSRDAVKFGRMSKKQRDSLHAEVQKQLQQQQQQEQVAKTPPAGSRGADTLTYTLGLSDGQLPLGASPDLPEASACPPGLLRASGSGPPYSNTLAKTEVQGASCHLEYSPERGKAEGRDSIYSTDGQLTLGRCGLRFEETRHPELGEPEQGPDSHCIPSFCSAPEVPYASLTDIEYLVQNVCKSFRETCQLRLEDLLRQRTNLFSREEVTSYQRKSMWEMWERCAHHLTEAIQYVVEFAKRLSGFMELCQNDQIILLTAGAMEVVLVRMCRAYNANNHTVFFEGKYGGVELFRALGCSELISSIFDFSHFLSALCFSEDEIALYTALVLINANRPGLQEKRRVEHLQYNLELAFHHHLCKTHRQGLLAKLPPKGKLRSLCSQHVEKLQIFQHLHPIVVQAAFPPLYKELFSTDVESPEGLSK
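In this cell-based reporter format, copper sulfate (700 uM final) drives Gal4–ROR gamma fusion expression from a metallothionein promoter in Drosophila Schneider cells; compounds preincubated 1 hr, reporter read after 20 hr at ambient temperature.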
LDHA block: LDHA (human) enzyme inhibition | P00338 | purified LDHA, NADH/diaphorase-resazurin fluorescence; active compounds read low | activity change, % (values are at about 110 or 230 µM) | actives 0.15% (n = 480,000) | AID 1347041; in the data active = activity change below about -30%; inconclusive = mostly about -25% to -30%;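 also: plate controls were DMSO wells for no effect and wells without enzyme for full effect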
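Resorufin fluorescence (ex540/em590), read at 0 and 20 min after diaphorase/resazurin addition, reports the NADH left after a 5 min room-temperature reaction of 2 nM human LDH5 with 0.06 mM NADH and 0.2 mM pyruvate.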
IL-1B inflam inh: inhibitors of inflammasome signaling (IL-1 beta secretion); activity change, % at 57.5 µM; THP-1 LPS/ATP IL-1B secretion, AlphaLISA, 16 h; active compounds read low; actives 4.7% (n = 360,000); in the data active = activity change below about -50%; inconclusive = mostly about -30% to -49%
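Secreted IL-1B measured by AlphaLISA bead assay after 16 h compound exposure of THP-1 cells; compounds (final up to 57.5 uM) added 1 h before LPS (250 ng/mL) and ATP (1.25 mM) stimulation; lower signal means less secretion.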
VP16 counter: counter-screen for ROR gamma inhibitors: Gal4-VP16 reporter; Drosophila S2 Gal4-VP16 UAS-luciferase, luminescence, 20 h; Potency, µM (series often up to 53.6 µM), for the others: at the top dose activity, negative = inhibition, usual class: inhibitors; actives 3.5% (n = 310,000); AID 2546;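 also: Gal4-VP16 expression switched on by copper sulfate through the metallothionein promoter; potency is read from the fitted curve at half-maximal effect; nearly all actives have a fitted effect of over 50% in size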
* = called active by the depositor. Shown are actives, neighbours in structure and some others; about 18% of the full set was active somewhere. Unless noted, calls follow the shape of the dose curve; as a rule, active = well fitted curve in the direction sought with a large enough effect; inconclusive = small, poorly fitted or top-dose-only effect, or another doubt; inactive = no such curve, though single readings can be large; an effect the other way counts as inactive or inconclusive. Unless noted, % is scaled to controls: 0 for no effect and ±100 for the full control effect.

For Cc1ccc(/C=c2/sc3n(c2=O)CCCN=3)o1 the results were TDP1 cell CPT inconclusive, TDP1 cell noCPT -18.0%, RORgamma inh 7.08µM*, LDHA block 10.5, IL-1B inflam inh 0.0 and VP16 counter inconclusive.
N#Cc1ccccc1CSCCNC(=O)NCc1ccc(CN2CCCC2)cc1 was read as LDHA block -2.9.
`Cc1c(-c2ccccc2)oc2c(C(=O)N3CCN(c4ccc([N+](=O)[O-])cc4)CC3)cccc2c1=O` gave TDP1 cell CPT 16.4µM*, TDP1 cell noCPT 20.6µM*, RORgamma inh 19.1%, LDHA block -4.6, IL-1B inflam inh -6.2 and VP16 counter -0.5%.
`CCCCSc1nnc2c(n1)OC(c1ccc(Br)s1)N(C(C)=O)c1ccccc1-2` (stereo not drawn) gave TDP1 cell CPT inconclusive, TDP1 cell noCPT inconclusive and LDHA block 8.5.
Screening CCCOC(=O)c1nc2ccccc2nc1N1CCN(c2ccc(F)cc2)CC1 returned LDHA block -5.9.
`Cc1ccc(N=Cc2c(O)n(-c3cc(Cl)ccc3N3CCOCC3)c(=O)c3ccccc23)cc1C` gave TDP1 cell CPT 7.31µM*, TDP1 cell noCPT 6.51µM*, RORgamma inh 9.3%, LDHA block -8.2, IL-1B inflam inh inconclusive and VP16 counter 1.5%.
CCSc1ncc(Cl)c(C(=O)Nc2ccc(S(=O)(=O)Nc3nccc(C)n3)cc2)n1 was read as TDP1 cell CPT -28.3%, TDP1 cell noCPT inconclusive and LDHA block 0.8.
Screening CC1CCCCN1S(=O)(=O)c1ccc2c(c1)CCN2C(=O)C1CC1 (stereo not drawn) returned TDP1 cell CPT -18.1%, TDP1 cell noCPT -8.2%, RORgamma inh -4.4%, LDHA block -11.3, IL-1B inflam inh 14.4 and VP16 counter 9.4%.
For FC(F)(F)c1ccc(N/N=C/c2cccnc2)nc1 the results were TDP1 cell CPT -23.1%, TDP1 cell noCPT inconclusive, RORgamma inh 33.8%, LDHA block -3.9, IL-1B inflam inh -96.7* and VP16 counter 6.7%.
`Cc1ccc(NC(=S)NC(=O)c2ccc(F)cc2)cc1S(=O)(=O)Nc1cccc(Cl)c1` gave TDP1 cell CPT 5.17µM*, TDP1 cell noCPT 5.8µM*, RORgamma inh -19.9%, LDHA block -10.9, IL-1B inflam inh inconclusive and VP16 counter -2.3%.
For COc1ccc(F)cc1C(=O)C1CCCN(Cc2cccn2-c2cccnc2)C1 (stereo not drawn) the results were TDP1 cell CPT inconclusive, TDP1 cell noCPT 20.6µM*, RORgamma inh -11.3%, LDHA block -5.4, IL-1B inflam inh 11.8 and VP16 counter -6.9%.
For Cc1ccc(S(=O)(=O)c2nc(S(C)(=O)=O)sc2N2CCCCC2C)cc1 (stereo not drawn) the results were TDP1 cell CPT inconclusive, TDP1 cell noCPT inconclusive, RORgamma inh 10.7%, LDHA block -4.4, IL-1B inflam inh -82.6* and VP16 counter 3.6%.
COCCNC(=S)Nc1cc2oc3ccccc3c2cc1OC was read as TDP1 cell CPT 10.1%, TDP1 cell noCPT 6.6%, RORgamma inh 5.62µM*, LDHA block 3.6, IL-1B inflam inh 9.2 and VP16 counter 7.08µM*.
O=C(c1cnccn1)N1CCC2(CC1)CN(c1cccc(-c3ccccc3)c1)C2 was read as TDP1 cell CPT 18.4µM*, TDP1 cell noCPT inconclusive, RORgamma inh -3.5% and VP16 counter 5.01µM*.
COCc1ccc(C(=O)N2CCOc3ccc(CN4CCN(c5ccc(F)cc5)CC4)cc3C2)o1 was read as TDP1 cell CPT 20.6µM* and TDP1 cell noCPT 20.6µM*.
CN(C(=O)c1ccc(S(=O)(=O)N2CCCCC2)cc1)C1CCS(=O)(=O)C1 (stereo not drawn) was read as TDP1 cell CPT -25.7%, TDP1 cell noCPT -2.2%, LDHA block -3.1 and IL-1B inflam inh 4.9.
Screening COc1ccc(-c2c(C)oc3cc(OS(=O)(=O)c4ccc(C)cc4)ccc3c2=O)cc1 returned LDHA block -0.2.
For COc1cccc(Nc2nc(C(N)CC(C)C)cs2)n1 (stereo not drawn) the results were TDP1 cell CPT 16.4µM*, TDP1 cell noCPT inconclusive, LDHA block -2.5 and IL-1B inflam inh inconclusive.
`COc1ccc(-c2noc(-c3ccc(NCc4cccnc4)c([N+](=O)[O-])c3)n2)cc1OC` gave TDP1 cell CPT -17.6%, TDP1 cell noCPT -15.0% and LDHA block 2.2.
For CCOc1ccc(NS(=O)(=O)c2cc(-c3cnc(C4CC4)o3)ccc2C)cc1 the results were LDHA block 15.7.
For CCOCCCNC(=O)C(c1ccc(C)cc1)N(Cc1cccs1)C(=O)c1ccccc1O (stereo not drawn) the results were TDP1 cell CPT -6.0%, TDP1 cell noCPT inconclusive, RORgamma inh 15.8%, LDHA block -1.3, IL-1B inflam inh -108.3* and VP16 counter -4.1%.
COc1ccc(Cn2ccc3nc(C)c(C(=O)N4CCN(c5ccccc5OC)CC4)cc3c2=O)cc1 was read as TDP1 cell CPT inconclusive, TDP1 cell noCPT 23.1µM* and LDHA block -3.4.
Screening Cc1cccc(NC(=O)CN2CCN(C(=O)CNC(=O)Cc3cccc4ccccc34)CC2)c1C returned TDP1 cell CPT 23.1µM*, TDP1 cell noCPT 10.3µM*, LDHA block -1.0 and IL-1B inflam inh 20.3.
Screening Cn1c(-c2cccc3ccccc23)n[nH]c1=S returned TDP1 cell CPT 20.8%, TDP1 cell noCPT 5.7%, RORgamma inh 10µM*, LDHA block -6.8, IL-1B inflam inh 9.1 and VP16 counter inconclusive.
CCOc1ccccc1NC(=O)COC(=O)c1oc2ccc(Br)cc2c1C was read as LDHA block 1.1.
Cc1ccc2c(c1)c1c3n2CC(=C2C(=O)OC(C)(C)OC2=O)NC3CCC1 (stereo not drawn) was read as TDP1 cell CPT 20.6µM*, TDP1 cell noCPT 20.6µM*, RORgamma inh 39.6%, LDHA block 7.5, IL-1B inflam inh -0.8 and VP16 counter 0.6%.
Screening CC(=O)OC1(C(C)=O)CCC2C3CC4OC45CC(O)CCC5(C)C3CCC21C (stereo not drawn) returned TDP1 cell CPT 1.3%, TDP1 cell noCPT -17.1%, LDHA block -12.3 and IL-1B inflam inh 23.8.
For Cc1cc(C)cc(OC(C)C(=O)Nc2cccc3cccnc23)c1 (stereo not drawn) the results were LDHA block 5.3.
For CCc1c(C)nc2cc(-c3ccc(OC)c(OC)c3)nn2c1N1CCCC1 the results were TDP1 cell CPT inconclusive, TDP1 cell noCPT 23.1µM*, RORgamma inh -44.9%, LDHA block 0.9, IL-1B inflam inh inconclusive and VP16 counter inconclusive.
